Test results from PubChem BioAssay (NCI).
The panel holds about 83,000 compounds, 20% with a hit somewhere; the sample as a whole holds those more often.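 Note: values are percent growth. 100 is the growth of untreated cells, values between 100 and 0 indicate rising inhibition; between -100 and 0 indicates cell death.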 Calls of active or inactive are those of the source. Rule for the calls: active = growth percent below 10; inactive = the rest.

tested on: OVCAR-8 ovarian; experiment: NCI-60 one-dose screen, 48 h (100 = growth as untreated, 0 = no growth, -100 = all killed); conditions: 10 µM

Row | SMILES | growth
1 | CN1CCN(c2ccc(Nc3nc(NCCCNC(=O)c4ccc(F)cc4)c4sccc4n3)cc2)CC1 | 47.5% (inactive)
2 | O=C(CS(=O)(=O)c1oc(-c2ccc(Cl)cc2)nc1S(=O)(=O)c1ccc(Cl)cc1)N1CCOCC1 | 28.3% (inactive)
3 | COc1ccc(C(=O)NC(=S)N2CCN(c3ncnc4c3cnn4-c3ccccc3)CC2)cc1 | 51.3% (inactive)
4 | COc1cccc(COc2ccc(/C=C3\Oc4cc(O)ccc4C3=O)cc2)c1 | 23.6% (inactive)
5 | O=C(O)CCCCCCCCCCN1C(=O)/C(=C/c2cnc(-c3ccc(Cl)cc3)s2)SC1=S | -2.09% (active)
6 | O=c1[nH][nH]c(Nc2ccccc2)c1N=Nc1ccc(F)cc1 | 101% (inactive)
7 | COc1ccc2[nH]c(O)c(N=NC(=O)c3cc(-c4ccc(C)cc4)nc4ccccc34)c2c1 | 88.5% (inactive)
8 | CC(=O)NNc1ccc2nnc(-c3ccc(Br)cc3)n2n1 | 105% (inactive)
9 | CCN1CCN(c2ccc(NC(=O)Nc3ccc(-c4cc(C(=O)NC(C)C)c5ncccc5n4)cc3)cc2C(F)(F)F)CC1 | -83.3% (active)
10 | COC(=O)C(Cc1ccc(O)c(O)c1)NC(=O)C(CSC/C=C(\C)CCCC(C)CCCC(C)CCCC(C)C)NC(C)=O (stereo not given) | 10.8% (inactive)
11 | CN1CCN(c2ccc(Nc3nc(NCCCNC(=O)c4ccc(Cl)cc4)c4sccc4n3)cc2)CC1 | 67.9% (inactive)
12 | CCCCCCCCCCCCCCCCCCCC(=O)NCCc1c[nH]c2ccc(O)cc12 | 102% (inactive)
13 | CCCCCc1ccc(S(=O)(=O)N(C(C)=O)c2cc(-c3csc(N(C)C(C)=O)n3)ccc2N2CCN(C)CC2)cc1 | 41.2% (inactive)
14 | CCCCCCCCCCCCCCCCCCCC(=O)NCCc1c[nH]c2ccc(OC(=O)NOCCOCCOCCOCCOCCOCCOCCOCCOCCOCCOCCOCCOCCOCCOCCOCCOCCOCCOCCOCCOCCOCCOC)cc12 | 7.17% (active)
15 | CC1(C)CC[C@]2(C(=O)N3CCOCC3)CC[C@]3(C)C(=CC[C@@H]4[C@@]5(C)CC[C@H](NCO)C(C)(C)[C@@H]5CC[C@]43C)[C@H]2C1 | -73.5% (active)
16 | Cc1ccc(-c2cc(C(=O)N=Nc3c(O)[nH]c4ccc(Br)cc34)c3ccccc3n2)cc1 | 56.5% (inactive)
17 | CCC(C)S(=O)(=O)c1oc(-c2ccc(C)cc2)nc1S(=O)(=O)c1ccccc1 (stereo not given) | -65.8% (active)
18 | CCCCCc1ccc(S(=O)(=O)Nc2cc(-c3csc(N(C)C(C)=O)n3)ccc2N2CCN(C)CC2)cc1 | 36% (inactive)
19 | C/C(=C\CC/C=C(\C)CC/C=C(\C)CC[C@@H](O)C(C)(C)O)CC/C=C(\C)CC[C@@H](O)C(C)(C)O | 47.6% (inactive)
20 | CC(C)C(=O)Nc1ccc(C(=O)NC(=S)Nc2ccc(C(=O)O)cc2)cc1 | 111% (inactive)
21 | CN1CCN(c2ccc(Nc3nc(N4CCN(S(=O)(=O)c5ccc(F)cc5)CC4)c4sccc4n3)cc2)CC1 | -85% (active)
22 | O=C(Cn1cc(CSc2nnc3oc4ccccc4n23)nn1)Nc1ccc(Br)cc1 | 16% (inactive)
23 | CC1(C)CC[C@]2(C(=O)NCCCNCCCCNCCCN)CC[C@]3(C)C(=CC[C@@H]4[C@@]5(C)Cc6c([nH]c7ccccc67)C(C)(C)[C@@H]5CC[C@]43C)[C@H]2C1 | 98.6% (inactive)
24 | COc1ccc(CCN2C(=O)/C(=C/c3csc(C#N)n3)SC2=S)cc1 | -5.34% (active)
25 | CC(=O)Nc1nc(-c2ccc(N3CCN(C)CC3)c(NS(=O)(=O)c3ccc(C(F)(F)F)cc3)c2)cs1 | 8.42% (active)
26 | O=C(NO)c1ccc(Cn2ccc3c(Nc4ccccc4)ncnc32)cc1 | -21.4% (active)
27 | COC[C@@H](CC(C)C)N=C1NC(=O)/C(=C/c2ccc3ncsc3c2)N1 | 13.7% (inactive)
28 | O=C(NC(=S)N1CCN(c2ncnc3c2cnn3-c2ccccc2)CC1)c1ccc(Cl)cc1 | 38.3% (inactive)

tested on: OVCAR-5 ovarian; experiment: as above; conditions: 10 µM

Row | SMILES | growth
29 | CN1CCN(c2ccc(Nc3nc(NCCCNC(=O)c4ccc(F)cc4)c4sccc4n3)cc2)CC1 | 78.2% (inactive)
30 | O=C(CS(=O)(=O)c1oc(-c2ccc(Cl)cc2)nc1S(=O)(=O)c1ccc(Cl)cc1)N1CCOCC1 | 38.3% (inactive)
31 | COc1ccc(C(=O)NC(=S)N2CCN(c3ncnc4c3cnn4-c3ccccc3)CC2)cc1 | 79.3% (inactive)
32 | COc1cccc(COc2ccc(/C=C3\Oc4cc(O)ccc4C3=O)cc2)c1 | 77.6% (inactive)
33 | O=C(O)CCCCCCCCCCN1C(=O)/C(=C/c2cnc(-c3ccc(Cl)cc3)s2)SC1=S | 56.9% (inactive)
34 | COc1cccc(C(N)=Nc2ccc(OCCCCCCn3cncn3)cc2)c1 | 28.2% (inactive)
35 | CN(C)c1cccc2c(S(=O)(=O)Nc3cccc(-c4csc(NC(=O)CCCCCN5CCN(c6cc7c(cc6F)C(=O)N(C6CCC(=O)NC6=O)C7=O)CC5)n4)c3)cccc12 (stereo not given) | 105% (inactive)
36 | Cc1ccc(C(C)C)cc1NC(=O)c1ccccc1O | 96.2% (inactive)
37 | NC(=Nc1ccc(OCCCCCCCCn2ccnn2)cc1)c1ccccc1 | 24.9% (inactive)
38 | O=c1[nH][nH]c(Nc2ccccc2)c1N=Nc1ccc(F)cc1 | 112% (inactive)
39 | COc1ccc2[nH]c(O)c(N=NC(=O)c3cc(-c4ccc(C)cc4)nc4ccccc34)c2c1 | 119% (inactive)
40 | CN1C(=O)/C(=C/c2nccs2)SC1=S | 95.6% (inactive)
41 | CNC(=O)c1cc(-c2ccc(NC(=O)Nc3ccc(C)cc3)cc2)nc2cccnc12 | 105% (inactive)
42 | CC(=O)NNc1ccc2nnc(-c3ccc(Br)cc3)n2n1 | 102% (inactive)
43 | O=c1oc2ccc(-c3ccc(F)cc3F)cc2c(=O)n1-c1ccc(F)c(Cl)c1 | -5.91% (active)
44 | CCN1CCN(c2ccc(NC(=O)Nc3ccc(-c4cc(C(=O)NC(C)C)c5ncccc5n4)cc3)cc2C(F)(F)F)CC1 | -83.2% (active)
45 | COC(=O)C(Cc1ccc(O)c(O)c1)NC(=O)C(CSC/C=C(\C)CCCC(C)CCCC(C)CCCC(C)C)NC(C)=O (stereo not given) | 28% (inactive)
46 | CN1CCN(c2ccc(Nc3nc(NCCCNC(=O)c4ccc(Cl)cc4)c4sccc4n3)cc2)CC1 | 90.8% (inactive)
47 | CCCCCCCCCCCCCCCCCCCC(=O)NCCc1c[nH]c2ccc(O)cc12 | 111% (inactive)

Row | SMILES | growth
48 | CCCCCc1ccc(S(=O)(=O)N(C(C)=O)c2cc(-c3csc(N(C)C(C)=O)n3)ccc2N2CCN(C)CC2)cc1 | 57.6% (inactive)
49 | COc1ccc2[nH]c(O)c(N=NC(=O)COc3ccc(NC(=O)Nc4ccc(Cl)cc4)cc3)c2c1 | 48% (inactive)
50 | CCCCCCCCCCCCCCCCCCCC(=O)NCCc1c[nH]c2ccc(OC(=O)NOCCOCCOCCOCCOCCOCCOCCOCCOCCOCCOCCOCCOCCOCCOCCOCCOCCOCCOCCOCCOCCOCCOC)cc12 | -5.89% (active)
51 | CC1(C)CC[C@]2(C(=O)N3CCOCC3)CC[C@]3(C)C(=CC[C@@H]4[C@@]5(C)CC[C@H](NCO)C(C)(C)[C@@H]5CC[C@]43C)[C@H]2C1 | -99.9% (active)
52 | Cc1ccc(-c2cc(C(=O)N=Nc3c(O)[nH]c4ccc(Br)cc34)c3ccccc3n2)cc1 | 99.7% (inactive)
53 | CCC(C)S(=O)(=O)c1oc(-c2ccc(C)cc2)nc1S(=O)(=O)c1ccccc1 (stereo not given) | -91.3% (active)
54 | CCCCCc1ccc(S(=O)(=O)Nc2cc(-c3csc(N(C)C(C)=O)n3)ccc2N2CCN(C)CC2)cc1 | 68% (inactive)
55 | C/C(=C\CC/C=C(\C)CC/C=C(\C)CC[C@@H](O)C(C)(C)O)CC/C=C(\C)CC[C@@H](O)C(C)(C)O | 56.1% (inactive)
56 | CC(C)C(=O)Nc1ccc(C(=O)NC(=S)Nc2ccc(C(=O)O)cc2)cc1 | 96.6% (inactive)
57 | CN1CCN(c2ccc(Nc3nc(N4CCN(S(=O)(=O)c5ccc(F)cc5)CC4)c4sccc4n3)cc2)CC1 | -96.8% (active)
58 | O=C(Cn1cc(CSc2nnc3oc4ccccc4n23)nn1)Nc1ccc(Br)cc1 | 91.6% (inactive)
59 | CC1(C)CC[C@]2(C(=O)NCCCNCCCCNCCCN)CC[C@]3(C)C(=CC[C@@H]4[C@@]5(C)Cc6c([nH]c7ccccc67)C(C)(C)[C@@H]5CC[C@]43C)[C@H]2C1 | 91.1% (inactive)
60 | COc1ccc(CCN2C(=O)/C(=C/c3csc(C#N)n3)SC2=S)cc1 | 76.7% (inactive)
61 | CC(=O)Nc1nc(-c2ccc(N3CCN(C)CC3)c(NS(=O)(=O)c3ccc(C(F)(F)F)cc3)c2)cs1 | 44.8% (inactive)
62 | O=C(NO)c1ccc(Cn2ccc3c(Nc4ccccc4)ncnc32)cc1 | 0.443% (active)
63 | CC(=O)Nc1nc(-c2ccc(N3CCN(C)CC3)c(NS(=O)(=O)c3cccc4c(N(C)C)cccc34)c2)cs1 | 83.4% (inactive)
64 | COC[C@@H](CC(C)C)N=C1NC(=O)/C(=C/c2ccc3ncsc3c2)N1 | -21.7% (active)
65 | O=C(NC(=S)N1CCN(c2ncnc3c2cnn3-c2ccccc2)CC1)c1ccc(Cl)cc1 | 83.8% (inactive)
